# Assay outcomes deposited in PubChem by National Center for Advancing Translational Sciences (NCATS).
# Most compounds without a hit are left out; they make up all but 15% or so of the library.
# DT40 TDP1 no CPT: qHTS for Inhibitors of human tyrosyl-DNA phosphodiesterase 1 (TDP1): qHTS in cells in absence of CPT. AID 686978, 2013. DT40 Tdp1-/- hTDP1 cells, no CPT, ATP luminescence, 48 h. 420,000 tested, 15% active. Potency, µM (titrated, usually from 46.2 µM), inactives show at the highest dose activity change, negative = growth inhibition, actives largely listed as inhibitors; further: nearly all actives have a fitted effect of over 55% in size
#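 A cellular qHTS used chicken DT40 cells lacking endogenous Tdp1 but carrying stably transfected human TDP1. Compounds were applied without camptothecin, and cell growth kinetics were judged by ATP-dependent luminescence after ≥48 hr.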
# RORg inh: qHTS for inhibitors of ROR gamma transcriptional activity; Nuclear receptor ROR-gamma (Mus musculus), P51450; Drosophila S2 Gal4-RORgamma UAS-luciferase reporter, 20 h; Potency, µM (highest dose often 53.6 µM), inactives show at the highest dose activity change, negative = inhibition, usual class: inhibitors; 310,000 tested, 5.4% active; further: nearly all actives have a fitted effect of over 60% in size
# Target sequence (P51450 whole entry, looked up, the tested form may be a part): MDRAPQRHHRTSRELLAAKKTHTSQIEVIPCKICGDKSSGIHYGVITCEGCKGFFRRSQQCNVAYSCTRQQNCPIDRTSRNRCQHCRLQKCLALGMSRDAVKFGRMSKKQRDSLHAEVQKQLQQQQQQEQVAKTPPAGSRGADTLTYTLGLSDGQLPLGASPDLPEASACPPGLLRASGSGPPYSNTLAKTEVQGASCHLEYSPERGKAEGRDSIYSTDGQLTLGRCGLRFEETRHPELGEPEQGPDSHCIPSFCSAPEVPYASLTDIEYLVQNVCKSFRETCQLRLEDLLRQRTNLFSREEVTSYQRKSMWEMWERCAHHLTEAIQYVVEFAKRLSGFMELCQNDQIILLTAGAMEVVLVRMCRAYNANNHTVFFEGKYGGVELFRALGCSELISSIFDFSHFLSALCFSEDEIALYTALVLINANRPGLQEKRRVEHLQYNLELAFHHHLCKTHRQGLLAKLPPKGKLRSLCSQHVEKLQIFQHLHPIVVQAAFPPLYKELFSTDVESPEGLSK
#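 Drosophila S2 cells stably expressing Gal4-DBD/mouse RORγ fusion under metallothionein promoter plus UAS-luciferase; compound 1 h, then 700 uM CuSO4 induction for 20 h at ambient temperature; inhibition read as reduced luminescence.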
# TDP1 cell CPT: qHTS for Inhibitors of human tyrosyl-DNA phosphodiesterase 1 (TDP1): qHTS in cells in presence of CPT. chicken DT40 Tdp1-/-;hTDP1 cells + 20 nM CPT, ATP luminescence, 48 h. Potency, µM (series often up to 46.2 µM), for the others: top-dose activity change, negative = growth inhibition, usual class: inhibitors. 420,000 tested, 12% active. AID 686979, 2013; further: nearly all actives have a fitted effect of over 55% in size
#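 Chicken DT40 Tdp1-/- cells stably complemented with human TDP1 were seeded at 400 cells/well in medium containing 20 nM camptothecin, exposed to pin-transferred compounds, and grown at 37 °C for at least 48 hr. Viability was read as ATP luminescence.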
# ELG1 repair inh: qHTS screen for small molecules that inhibit ELG1-dependent DNA repair in human embryonic kidney (HEK293T) cells expressing luciferase-tagged ELG1 | HEK293T ELG1-luciferase reporter, luminescence, 16 h; DNA damage induced by 5-fluorouridine | Potency, µM (doses to about 46.1 µM), without a hit: at the top dose activity change, negative = inhibition, actives largely listed as inhibitors | 330,000 tested, 2.3% active; further: nearly all actives have a fitted effect of over 55% in size
#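 5-Fluorouridine DNA damage + compound/DMSO, 2,000 cells/well, 16 h, 37 °C/5% CO2. ONE-Glo, 30 min RT, luminescence. Readout = decrease in reporter signal.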
# 12-LOX inh: Primary qHTS assay for inhibitors of human arachidonate 12S-lipoxygenase (ALOX12): Round 2; Polyunsaturated fatty acid lipoxygenase ALOX12 (Homo sapiens), P18054; purified 12hLO, xylenol orange hydroperoxide absorbance; Potency, µM (series often up to 108 µM), inactives show top-dose activity change, negative = inhibition, hits mostly inhibitors; 580,000 tested, 1.1% active; AID 1671190, 2021
#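 Purified human 12hLO (150 nM final) in 25 mM Hepes, 0.01% Triton X-100, pH 7.0 was preincubated 15 min at room temperature with compound. Then 40 uM arachidonic acid was added, 30 min. Hydroperoxide was read by Fe-XO absorbance ratio 573/405 nm.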
# Gal4-VP16 FLuc: VP16 counterscreen qHTS for inhibitors of ROR gamma transcriptional activity; 310,000 tested, 3.5% active; AID 2546, 2010; Drosophila S2 Gal4-VP16 UAS-luciferase, luminescence, 20 h; Potency, µM (doses to about 53.6 µM), inactives show at the highest dose activity, negative = inhibition, usual class: inhibitors;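 further: Gal4-VP16 expression switched on by copper sulfate through the metallothionein promoter; nearly all actives have a fitted effect of over 50% in size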
# The depositor's hits bear a star; ? = inconclusive; · = not tested or not shown; [ ] = remark or other dose. The call rests on the fitted dose curve; in most records, active means well fitted curve in the direction sought with a large enough effect; inconclusive means small, poorly fitted or top-dose-only effect, or another doubt; inactive means no such curve, though single readings can be large; an effect the other way counts as inactive or inconclusive. On the % scale 0 is the no-effect control and ±100 the full control effect; potency means the concentration at half of the fitted maximal effect.
SMILES,DT40 TDP1 no CPT,RORg inh,TDP1 cell CPT,ELG1 repair inh,12-LOX inh,Gal4-VP16 FLuc
COc1ccc(-c2cc(=O)n(-c3ccc(OC)cc3)[nH]2)cc1,·,·,·,·,10%,·
COc1ccc(CN(C)C(=O)/C=C/c2ccc(S(=O)(=O)N3CCCCCC3)cc2)cc1,23µM*,·,?,?,0%,·
Cc1ccc(/C=N/n2cc(-c3ccccc3)[nH]c2=S)s1,5.2µM*,0.45µM*,8.2µM*,?,-31%,5µM*
O=C1Nc2ccccc2/C1=C/c1ccccc1F,23µM*,32%,?,23%,3%,-18%
CC(C)(O)C1CCCN(C(=O)c2cc(COc3ccccc3F)[nH]n2)C1 (stereo not given),·,·,·,·,21%,·
Cc1ccccc1CSc1nc2c(sc3ccccc32)c(=O)n1CCCOC(C)C,?,·,?,·,-13%,·
Cc1cc(NC(=O)CSc2nc3ccccc3c(=O)n2Cc2ccc(F)cc2)no1,-10%,?,-3%,0%,0%,-18%
COc1ccccc1N(CC(=O)NCCc1ccc(F)cc1)S(=O)(=O)c1ccccc1,·,·,·,·,11%,·
CCCC(C(=O)NC1CCCC1)N(C(=O)c1snc(C(N)=O)c1N)c1ccc(OCC)cc1 (stereo not given),21µM*,23%,-20%,?,-15%,-2%
Cc1c(C(=O)OC2CCC(C)CC2)[nH]c2c1C(=O)CC(c1ccccc1Cl)C2 (stereo not given),4.6µM*,·,5.2µM*,·,-12%,·
O=C(CN1CCCN(S(=O)(=O)c2ccc(Br)cc2)CC1)Nc1cccc(C(F)(F)F)c1,12µM*,·,21µM*,·,?,·
CCCCC(C(=O)NC1CCCC1)N(Cc1ccccc1)C(=O)c1snc(C(N)=O)c1N (stereo not given),21µM*,31%,?,-29%,-21%,14%
CCN(CC(=O)Nc1ccccc1C(F)(F)F)C(=O)CCS(=O)(=O)c1ccc(Cl)cc1,-30%,·,?,-26%,-29%,·
COc1ccc2cc3cc(C(=O)NCCc4ccccc4)sc3nc2c1Cl,16µM*,·,12µM*,·,-35%,·
O=C(NCc1cccc(Br)c1)c1ncoc1-c1cccs1,·,·,·,·,22%,·
Cc1ccc(CNC(=O)CN2C(=O)CSc3ccc(S(=O)(=O)N4CCCCC4)cc32)cc1,8%,24%,-26%,-6%,-8%,2%
O=C(C1CCN(C(=O)N2CC3CC(C2)[C@H]2CCCC(=O)N2C3)CC1)N1CCc2ccccc2C1 (stereo not given in full),·,·,·,·,8%,·
Cc1cccc(C)c1NC(=O)C(c1ccccc1)N(C)CCc1ccccc1 (stereo not given),18µM*,·,?,·,-6%,·
COc1ccc(C(=O)NCC(c2cccnc2)N2CCc3ccccc32)cc1 (stereo not given),?,·,9.2µM*,·,-13%,·
N=C1SCC(=O)N1c1ncc(Cc2cccc(Cl)c2)s1,?,0.35µM*,?,?,2%,0.89µM*
COc1ccc(C(=O)c2c(N)c(C(=O)Nc3ccccc3)c3ccccn23)cc1,·,·,·,·,24%,·
COc1ccc(C)cc1NC(=O)c1nc(-c2ccccc2)oc1C,·,·,·,·,3%,·
COc1ccc(OC)c(NC(=O)[C@H]2C[C@H](CCSC)N[C@]23C(=O)Nc2c(C)cc(Cl)cc23)c1,·,·,·,·,21%,·
Cc1ccc(S(=O)(=O)N2CCN(C(=O)c3cc(S(=O)(=O)N4CCOCC4)ccc3Cl)CC2)c(C)c1,16µM*,·,18µM*,·,17%,·
S=C(NCc1ccc2c(c1)OCO2)NCc1ccc2c(c1)OCO2,-9%,16µM*,3%,-2%,-23%,?
SMILES,DT40 TDP1 no CPT,RORg inh,TDP1 cell CPT,ELG1 repair inh,12-LOX inh,Gal4-VP16 FLuc
Cc1onc(-c2ccccc2)c1C(=O)N1CCN(S(=O)(=O)c2ccccc2Br)CC1,15µM*,13%,?,?,-29%,-2%
Cc1ccccc1C1=NC(C(F)(F)F)(C(F)(F)F)c2c(n(C)c(=O)n(C)c2=O)N1,23µM*,22%,?,?,-3%,-1%
O=C(CCCCCNC(=O)N1CCn2c1nc1ccccc12)N[C@@H](C(=O)O)c1ccccc1,-5%,0%,6%,2%,?,3%
CC(=O)N1CCc2nn(CC(=O)N3CCN(c4ccccc4F)CC3)c(=O)cc2C1,·,·,·,·,46%,·
Cc1ccc(Cl)cc1N1CCN(C(=O)c2ccc(CS(=O)(=O)c3ccccc3C)o2)CC1,18µM*,·,?,·,-15%,·
Cc1cccc(C(=O)NNC(=O)c2ccccc2O)c1,21µM*,13µM*,?,?,0%,?
CN(C)c1ccc(C(=O)N2CCC(n3cc(-c4nc(-c5ccccc5)no4)nn3)CC2)cc1,·,·,·,·,12%,·
COc1ccc(C(=O)N2CCC3(CC2)NC(=O)N(Cc2ccc(F)cc2)C3=O)c(C)c1,·,·,·,·,11%,·
Cc1ccc(C(=O)N2CCCC(C(=O)Nc3cccc(-c4ccc(F)cc4)c3)C2)cn1 (stereo not given),8.2µM*,37%,16µM*,0%,-3%,0%
COc1ccc(NS(=O)(=O)c2cc(C(=O)N3CCc4sccc4C3)ccc2Cl)cc1,·,·,·,·,48%,·
Cc1cc(C)cc(NC(=O)CN(Cc2ccccc2)S(C)(=O)=O)c1,13µM*,-4%,?,-7%,-17%,3%
COc1ccc(Cn2c(C3CCN(C(=O)c4cccc(C)c4)CC3)n[nH]c2=O)cc1,·,·,·,·,-9%,·
CCc1ccc2[nH]c(CSCC(=O)Nc3ccc(OC)c(Cl)c3)cc(=O)c2c1,·,·,·,·,-4%,·
COc1ccc(N2C(=O)CN(Cc3cc(OC)c(OC)c(OC)c3)C2=S)cc1,23µM*,22%,16µM*,?,-8%,-1%
